Results on 40 compounds are retold here after ChEMBL document CHEMBL3988442, “University of Dundee, Small-Polar-MMV Screening Library” (2021).

Each structure is given as a SMILES string.

The experiment has as its target T1, Arginase-2, mitochondrial (Homo sapiens) (UniProt P78540).
T1 sequence (whole entry): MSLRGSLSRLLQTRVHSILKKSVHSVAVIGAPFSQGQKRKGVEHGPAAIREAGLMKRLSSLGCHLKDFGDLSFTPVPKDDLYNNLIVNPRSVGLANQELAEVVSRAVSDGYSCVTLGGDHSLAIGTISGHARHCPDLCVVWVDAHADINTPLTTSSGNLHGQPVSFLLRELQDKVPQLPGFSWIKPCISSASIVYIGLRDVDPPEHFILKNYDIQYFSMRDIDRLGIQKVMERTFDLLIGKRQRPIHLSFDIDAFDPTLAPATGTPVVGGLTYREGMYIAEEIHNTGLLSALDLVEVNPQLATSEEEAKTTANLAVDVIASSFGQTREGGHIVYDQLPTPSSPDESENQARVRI
The experiment is described as follows: in vitro enzyme assay to detect the production of urea directly proportional to the activity of Arginase II. Format: functional. Also on record: scale not given: in the data most compounds retested in dose-response had high values. The following applies: 30 µM.
As to `CC1=Nc2c(c(=O)[nH]n2C2CCCC2)C(c2cccnc2)S1` (stereo not given), the Percent Effect was determined as 7.03%.
For the compound `CCn1c(NCc2ccc(OC)cc2)nc2c(C)nn(C)c2c1=O`, the Percent Effect was -4.87%.
Turning to `O=C(Cn1nc2c(cc1=O)CCCC2)NC(Cc1ccccc1)C(=O)O` (stereo not given), the Percent Effect was -13.5%.
In the case of `CNC(=O)[C@H]1C[C@@H]2CN(C(=O)c3cccnc3)C[C@@H]2N1S(C)(=O)=O`, the Percent Effect was 5.95%.
`CCc1cc(CNC(=O)N2CCN(c3nc(C)c(C)s3)CC2)on1`: the Percent Effect stood at 3.78%.
Consider `CN1CCN(C(=O)Cn2ccc3c(Cl)cccc32)CC1`, for which the Percent Effect came to 4.87%.
As to `CC[C@@H](NC(C)=O)C(=O)NCc1cccnc1Oc1ccccc1OC`, the Percent Effect was found to be 4.87%.
Turning to `CN(C)c1ncccc1NC(=O)C1CN(Cc2ccccc2)CCO1` (stereo not given), the Percent Effect is -8.11%.
For the compound `Cc1noc(C)c1C(=O)N1CCCC(c2nccn2Cc2cscn2)C1` (stereo not given), the Percent Effect was found to be 5.95%.
`CCn1c(NCc2ccccc2)nc2c(C)nn(C)c2c1=O`: the Percent Effect was 8.11%.
`COc1ccccc1Oc1ncccc1CNC(=O)[C@@H](N)CCO`: the Percent Effect was -12.4%.
Regarding `CNC(=O)[C@@H]1CCO[C@@H]2CCN(CCc3ccccc3)C[C@H]21`, the Percent Effect worked out at 8.11%.
For the compound `O=C(Cn1ccc2c(Cl)cccc21)N1CCCC1`, the Percent Effect is 8.11%.
In the case of `CN(C)C(=O)CN1CCCC(c2cncc(-c3cccc(Cl)c3)n2)C1` (stereo not given), the Percent Effect was determined as 1.62%.
For `NC(=O)CCCNC(=O)c1cc(Br)c2c(c1)OCCO2`, the Percent Effect came to 3.78%.
Under `CC(C)[C@H](NC(=O)Cn1nc2c(cc1=O)CCCC2)C(=O)O` stands 13.5%; under `CC1CCN(S(=O)(=O)c2cccn(CC(=O)NC(C)(C)C)c2=O)CC1`, 8.11%; under `COc1ccc(C2SC(C)=Nc3c2c(=O)[nH]n3C2CCCC2)cc1O` (stereo not given), 2.7%.
Consider `CC(=O)NCCNC(=O)c1cc(Br)c2c(c1)OCCO2`, for which the Percent Effect was 4.87%.
Consider `O=C(c1coc(CN2CCN(c3ccccc3F)CC2)n1)N1CCCC1`, for which the Percent Effect turned out to be 3.78%.
For `CCC(C(=O)NCc1ccncc1)N(c1ccc(F)cc1)S(C)(=O)=O` (stereo not given), the Percent Effect was found to be 8.11%.
For `CCCS(=O)(=O)CC(=O)N1CCCC1c1noc(C2CC2)n1` (stereo not given), the Percent Effect was 7.03%.
Take `NC(=O)CN1CCC(c2cncc(-c3cccc(Cl)c3)n2)CC1`: the Percent Effect amounted to 2.7%.
The same measure for `COc1ccccc1Oc1ncccc1CNC(=O)[C@H](C)O`: 4.87%; for `OCCN1CCC(c2cncc(-c3cccc(Cl)c3)n2)CC1`: -3.78%; for `O=C(O)C(c1ccc(Cl)c(F)c1)N1CCN(Cc2ccccn2)CC1` (stereo not given): 5.95%.
Consider `COc1ncccc1CNC(=O)N(Cc1ccccc1F)C1CC1`, for which the Percent Effect turned out to be 5.95%.
With `Cc1nn(C)cc1C(=O)N1CCCC(c2nccn2Cc2cscn2)C1` (stereo not given), the Percent Effect is -12.4%.
The same measure for `NS(=O)(=O)CCNC(=O)c1cc(Br)c2c(c1)OCCO2`: 8.11%; for `COc1ccccc1Oc1ncccc1CNC(=O)C(C)CN` (stereo not given): 11.3%.
In the case of `CN(C)c1ncccc1CNC(=O)N(Cc1ccccc1F)C1CC1`, the Percent Effect was 8.11%.
In the case of `FC(F)(F)C1CCc2nnc(CNCc3cccs3)n2C1` (stereo not given), the Percent Effect worked out at 2.7%.
Under `O=C([C@@H]1CCO[C@@H]2CCN(CCc3ccccc3)C[C@@H]21)N1CCCC1` stands 11.3%.
On to `Cc1nn(CCO)c(C)c1CNC1CCc2c(F)cccc21` (stereo not given), for which the Percent Effect came to 5.95%.
The same measure for `Nc1ccc(C(=O)N2CCCC(c3nccn3Cc3cscn3)C2)cn1` (stereo not given): 5.95%; for `Cc1cccc(-c2nc(CN3CC(n4nc(C)cc4C)C3)no2)c1`: 5.95%; for `COc1ccc(CNCc2nnc3n2CC(C(F)(F)F)CC3)cc1` (stereo not given): 9.19%.
`COC(=O)CCNC(=O)c1cc(Br)c2c(c1)OCCO2`: the Percent Effect was 5.95%.
Take `COc1ccccc1Oc1ncccc1CNC(=O)C(O)C(F)(F)F` (stereo not given): the Percent Effect turned out to be 3.78%.
As for `CN(CC(=O)N1CCCC1c1noc(C2CC2)n1)C1CC1` (stereo not given), the Percent Effect was determined as 5.95%.
